Assay results taken from PubChem BioAssay (NCATS).
Records with an inconclusive call do not appear. A number with no mark means an inactive call. The call rests on the fitted dose curve; in most records, active means well fitted curve in the direction sought with a large enough effect; inconclusive means small, poorly fitted or top-dose-only effect, or another doubt; inactive means no such curve, though single readings can be large; an effect the other way counts as inactive or inconclusive. Numbered stars: 1 amine (or outer) side, 2 acyl side, 3 side chain; on linkers, the order of the positions; unused ones are H or OH. Bridge positions count the residues as written; N and C are the ends. Square brackets hold non-standard residues; d marks the D form. Peptide text beside a SMILES is read from it. I, II: the chains in the order shown. Actinocin(9to1) = Cc1c2oc3c(C)ccc(C(=O)[*:1])c3nc-2c(C(=O)[*:2])c(N)c1=O; NMeV = CN[C@H](C(=O)O)C(C)C; Sar = CNCC(=O)O

Target: Protein phosphatase 1D (Homo sapiens) (UniProt O15297)
Sequence (O15297 whole entry, looked up): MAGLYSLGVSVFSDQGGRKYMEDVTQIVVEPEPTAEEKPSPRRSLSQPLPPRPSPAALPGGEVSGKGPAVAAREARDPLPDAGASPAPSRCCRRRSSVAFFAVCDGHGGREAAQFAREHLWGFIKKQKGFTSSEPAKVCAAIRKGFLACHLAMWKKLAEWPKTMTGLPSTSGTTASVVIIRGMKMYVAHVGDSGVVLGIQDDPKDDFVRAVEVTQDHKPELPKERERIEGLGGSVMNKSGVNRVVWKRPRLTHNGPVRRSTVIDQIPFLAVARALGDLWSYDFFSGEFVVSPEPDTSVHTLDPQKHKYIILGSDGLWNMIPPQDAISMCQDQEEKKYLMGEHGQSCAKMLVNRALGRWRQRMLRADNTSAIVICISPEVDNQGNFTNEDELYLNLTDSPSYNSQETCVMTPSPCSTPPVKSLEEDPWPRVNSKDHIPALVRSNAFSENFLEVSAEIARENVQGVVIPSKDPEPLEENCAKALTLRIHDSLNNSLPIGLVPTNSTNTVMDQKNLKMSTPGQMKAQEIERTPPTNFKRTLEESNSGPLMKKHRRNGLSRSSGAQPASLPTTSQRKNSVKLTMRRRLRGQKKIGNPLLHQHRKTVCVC
Assay: Rhodamine-PBP qHTS Assay for Modulators of WT P53-Induced Phosphatase 1 (WIP1) (AID 1347425); further: % of control where 0% means no effect
Conditions: recombinant WIP1, Rhodamine-PBP phosphate fluorescence, real-time; series mostly up to 57.5 µM; activity change, negative = inhibition: at the top concentration
Method in brief: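 Read-out: Rhodamine-PBP fluorescence (ex 525/em 598 nm) for released Pi, read each minute for 11 min after adding 10 uM VEPPL-pS-QETFS; signal taken as f1 minus pre-substrate f0. Enzyme 5 nM WIP1 with 1 hr room-temperature compound preincubation.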
For OCc1ccccc1O, the “activity change, negative = inhibition” value was 8.72%. In the case of CN(C)CCOc1ccccc1Cc1ccccc1, the “activity change, negative = inhibition” value is reported as 15.7%. In the case of C[C@H](O)C(=O)Nc1c(I)c(C(=O)NC(CO)CO)c(I)c(C(=O)NC(CO)CO)c1I, the “activity change, negative = inhibition” value is reported as 5.56%. In the case of COc1cc(OC)cc(OC)c1, the “activity change, negative = inhibition” value is reported as 0.897%. In the case of CN(C)C(=S)SC(=S)N(C)C, the “activity change, negative = inhibition” value is reported as 7.11%. For CCCCOc1cc(C(=O)NCCN(CC)CC)c2ccccc2n1, the “activity change, negative = inhibition” value was 7.42%. In the case of COc1cccc(OC)c1C(=O)N[C@@H]1C(=O)N2[C@@H]1SC(C)(C)[C@@H]2C(=O)O, the “activity change, negative = inhibition” value is reported as -3.91%. For O=C1[C@H]2CCCC[C@H]2C(=O)N1CCCCN1CCN(c2nsc3ccccc23)CC1, the “activity change, negative = inhibition” value was -17.3%. With COc1cc(C(=S)N2CCOCC2)cc(OC)c1OC the “activity change, negative = inhibition” value was 4.34%. For O=C(N/N=C/c1ccccc1O)c1ccncc1, the “activity change, negative = inhibition” value was 24.6%. In the case of CCN(CC)C(=O)N1CCN(C)CC1, the “activity change, negative = inhibition” value is reported as -11%. In the case of CCN(CCCc1ccccc1)CCCc1ccccc1, the “activity change, negative = inhibition” value is reported as 15.1%. In the case of COc1cc(N)c(Cl)cc1C(=O)NC1CCN(CCCOc2ccc(F)cc2)CC1OC (stereo unspecified), the “activity change, negative = inhibition” value is reported as 27.2%. In the case of COc1cc(/C=C/C(=O)O[C@H]2CC[C@]34C[C@]35CC[C@]3(C)[C@@H]([C@H](C)CCC=C(C)C)CC[C@@]3(C)[C@@H]5CC[C@H]4C2(C)C)ccc1O, the “activity change, negative = inhibition” value is reported as 0.395%. With CCN(CC)C(=O)/C(C#N)=C/c1cc(O)c(O)c([N+](=O)[O-])c1 the “activity change, negative = inhibition” value was -0.323%. In the case of Cc1c2oc3c(C)ccc(C(=O)N[C@@H]4C(=O)N[C@H](C(C)C)C(=O)N5CCC[C@H]5C(=O)N(C)CC(=O)N(C)[C@@H](C(C)C)C(=O)O[C@@H]4C)c3nc-2c(C(=O)N[C@@H]2C(=O)N[C@H](C(C)C)C(=O)N3CCC[C@H]3C(=O)N(C)CC(=O)N(C)[C@@H](C(C)C)C(=O)O[C@@H]2C)c(N)c1=O (I: T[dV]P[Sar][NMeV] / II: T[dV]P[Sar][NMeV]; ester I:1-I:C, II:1-II:C; linker I:N-II:N via Actinocin(9to1)), the “activity change, negative = inhibition” value is reported as 9.5%. In the case of O=C(COc1ccc(Cl)cc1)N1CCN(Cc2ccc3c(c2)OCO3)CC1, the “activity change, negative = inhibition” value is reported as 6.57%. With NC(=O)C(=O)N/N=C/c1ccc([N+](=O)[O-])o1 the “activity change, negative = inhibition” value was -11.2%. With NCCc1ccn[nH]1 the “activity change, negative = inhibition” value was 19.2%. In the case of CCCCOc1ccc(OCCCN2CCOCC2)cc1, the “activity change, negative = inhibition” value is reported as 8.57%. In the case of CN1CCC(=C2c3ccccc3Sc3ccccc32)CC1, the “activity change, negative = inhibition” value is reported as 23.3%. In the case of C=C1C(=C/C=C2\CCC[C@]3(C)[C@@H]([C@H](C)/C=C/[C@@H](O)C4CC4)CC[C@@H]23)C[C@@H](O)C[C@@H]1O, the “activity change, negative = inhibition” value is reported as 1.47%. In the case of CCCCS(=O)(=O)N[C@@H](Cc1ccc(OCCCCC2CCNCC2)cc1)C(=O)O, the “activity change, negative = inhibition” value is reported as 6.64%. For CNCC[C@@H](Oc1ccccc1C)c1ccccc1, the “activity change, negative = inhibition” value was 14.5%. For COC(=O)CCc1ccc(OCC(O)CNC(C)C)cc1 (stereo unspecified), the “activity change, negative = inhibition” value was 13%. With CC(=O)[C@H]1CC[C@H]2[C@@H]3C[C@H](C)C4=CC(=O)CC[C@]4(C)[C@H]3[C@@H](O)C[C@]12C the “activity change, negative = inhibition” value was 24.6%. For CC[N+](CC)(CCNC(=O)C(=O)NCC[N+](CC)(CC)Cc1ccccc1Cl)Cc1ccccc1Cl, the “activity change, negative = inhibition” value was -7.57%. With CCOC(=O)c1cccc(N)c1 the “activity change, negative = inhibition” value was 2.86%. With OC[C@H]1O[C@H](O[C@]2(CCl)O[C@H](CCl)[C@@H](O)[C@@H]2O)[C@H](O)[C@@H](O)[C@H]1Cl the “activity change, negative = inhibition” value was 12.1%. With NC[C@H]1O[C@H](O[C@H]2[C@H](O)[C@@H](O[C@H]3O[C@H](CO)[C@@H](O)[C@H](N)[C@H]3O)[C@H](N)C[C@@H]2N)[C@H](N)[C@@H](O)[C@@H]1O the “activity change, negative = inhibition” value was 1.18% [at 23.8 µM]. With CC1(C)O[C@@H]2C[C@H]3[C@@H]4CCC5=CC(=O)CC[C@]5(C)[C@@]4(F)[C@@H](O)C[C@]3(C)[C@]2(C(=O)CCl)O1 the “activity change, negative = inhibition” value was 5.18%. With CNC(=O)CN(CCN(CCN(CC(=O)[O-])CC(=O)NC)CC(=O)[O-])CC(=O)[O-].O.[Gd+3] the “activity change, negative = inhibition” value was 1.62%. With Cc1ccnc(NS(=O)(=O)c2ccc(N)cc2)n1 the “activity change, negative = inhibition” value was -2.09%. For C#C[C@]1(O)CC[C@H]2[C@@H]3CCc4cc(OC5CCCC5)ccc4[C@H]3CC[C@@]21C, the “activity change, negative = inhibition” value was 23.3%. In the case of CCN(CC)CCNC(=O)COc1ccc(Cl)cc1, the “activity change, negative = inhibition” value is reported as 12.2%. For Cc1cccn2c(=O)c(-c3nnn[nH]3)cnc12, the “activity change, negative = inhibition” value was 0.108% [at 23.8 µM].

System: not listed separately
Assay: Primary qHTS for inhibitors of La Crosse Virus (LACV) - induced cell death in SH-SY5Y cells (AID 1508616);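 further: top concentration of the series differs between compounds; 0% = infected DMSO wells and 100% = uninfected DMSO wells; higher means more rescue of cells from virus-induced death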
Conditions: SH-SY5Y LACV cytopathicity rescue, ATP luminescence, 6 d; series mostly up to 4.29 µM; activity change: at the top concentration
Method in brief: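 Cytopathicity rescue screen: compounds pinned onto SH-SY5Y cells, which are then infected with LACV (MOI 0.01) and held 6 days at 37C. Percent activity is scaled between infected DMSO control and uninfected DMSO control.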
For OCc1ccccc1O, the “activity change” value was 2.95%. For CN(C)CCOc1ccccc1Cc1ccccc1, the “activity change” value was 14.7%. For C[C@H](O)C(=O)Nc1c(I)c(C(=O)NC(CO)CO)c(I)c(C(=O)NC(CO)CO)c1I, the “activity change” value was 36.2%. For COc1cc(OC)cc(OC)c1, the “activity change” value was -3.55%. In the case of CCCCOc1cc(C(=O)NCCN(CC)CC)c2ccccc2n1, the “activity change” value is reported as -17.4%. For COc1cccc(OC)c1C(=O)N[C@@H]1C(=O)N2[C@@H]1SC(C)(C)[C@@H]2C(=O)O, the “activity change” value was -0.244%. With O=C1[C@H]2CCCC[C@H]2C(=O)N1CCCCN1CCN(c2nsc3ccccc23)CC1 the “activity change” value was -3.88%. In the case of COc1cc(C(=S)N2CCOCC2)cc(OC)c1OC, the “activity change” value is reported as -8.65%. With O=C(N/N=C/c1ccccc1O)c1ccncc1 the “activity change” value was -23.1%. In the case of CCN(CC)C(=O)N1CCN(C)CC1, the “activity change” value is reported as 15.2%. In the case of CCN(CCCc1ccccc1)CCCc1ccccc1, the “activity change” value is reported as -11.3%. In the case of COc1cc(N)c(Cl)cc1C(=O)NC1CCN(CCCOc2ccc(F)cc2)CC1OC (stereo unspecified), the “activity change” value is reported as -3.73%. For COc1cc(/C=C/C(=O)O[C@H]2CC[C@]34C[C@]35CC[C@]3(C)[C@@H]([C@H](C)CCC=C(C)C)CC[C@@]3(C)[C@@H]5CC[C@H]4C2(C)C)ccc1O, the “activity change” value was 12%. For CCN(CC)C(=O)/C(C#N)=C/c1cc(O)c(O)c([N+](=O)[O-])c1, the “activity change” value was 17.7%. For Cc1c2oc3c(C)ccc(C(=O)N[C@@H]4C(=O)N[C@H](C(C)C)C(=O)N5CCC[C@H]5C(=O)N(C)CC(=O)N(C)[C@@H](C(C)C)C(=O)O[C@@H]4C)c3nc-2c(C(=O)N[C@@H]2C(=O)N[C@H](C(C)C)C(=O)N3CCC[C@H]3C(=O)N(C)CC(=O)N(C)[C@@H](C(C)C)C(=O)O[C@@H]2C)c(N)c1=O (I: T[dV]P[Sar][NMeV] / II: T[dV]P[Sar][NMeV]; ester I:1-I:C, II:1-II:C; linker I:N-II:N via Actinocin(9to1)), the “activity change” value was 10.9%. For O=C(COc1ccc(Cl)cc1)N1CCN(Cc2ccc3c(c2)OCO3)CC1, the “activity change” value was -8.69%. With NC(=O)C(=O)N/N=C/c1ccc([N+](=O)[O-])o1 the “activity change” value was -17.4%. In the case of NCCc1ccn[nH]1, the “activity change” value is reported as -0.928%. With CCCCOc1ccc(OCCCN2CCOCC2)cc1 the “activity change” value was 31.6%. In the case of CN1CCC(=C2c3ccccc3Sc3ccccc32)CC1, the “activity change” value is reported as -19%. With C=C1C(=C/C=C2\CCC[C@]3(C)[C@@H]([C@H](C)/C=C/[C@@H](O)C4CC4)CC[C@@H]23)C[C@@H](O)C[C@@H]1O the “activity change” value was -3.79%. In the case of CCCCS(=O)(=O)N[C@@H](Cc1ccc(OCCCCC2CCNCC2)cc1)C(=O)O, the “activity change” value is reported as -1.45%. For CNCC[C@@H](Oc1ccccc1C)c1ccccc1, the “activity change” value was -5.12%. With COC(=O)CCc1ccc(OCC(O)CNC(C)C)cc1 (stereo unspecified) the “activity change” value was -9.93%. With CC(=O)[C@H]1CC[C@H]2[C@@H]3C[C@H](C)C4=CC(=O)CC[C@]4(C)[C@H]3[C@@H](O)C[C@]12C the “activity change” value was 63.9%. For CC[N+](CC)(CCNC(=O)C(=O)NCC[N+](CC)(CC)Cc1ccccc1Cl)Cc1ccccc1Cl, the “activity change” value was -5.94%. With CCOC(=O)c1cccc(N)c1 the “activity change” value was 2.59%. For OC[C@H]1O[C@H](O[C@]2(CCl)O[C@H](CCl)[C@@H](O)[C@@H]2O)[C@H](O)[C@@H](O)[C@H]1Cl, the “activity change” value was 7.33%. For NC[C@H]1O[C@H](O[C@H]2[C@H](O)[C@@H](O[C@H]3O[C@H](CO)[C@@H](O)[C@H](N)[C@H]3O)[C@H](N)C[C@@H]2N)[C@H](N)[C@@H](O)[C@@H]1O, the “activity change” value was 37.3% [at 1.78 µM]. For CC1(C)O[C@@H]2C[C@H]3[C@@H]4CCC5=CC(=O)CC[C@]5(C)[C@@]4(F)[C@@H](O)C[C@]3(C)[C@]2(C(=O)CCl)O1, the “activity change” value was 20.5%. With CNC(=O)CN(CCN(CCN(CC(=O)[O-])CC(=O)NC)CC(=O)[O-])CC(=O)[O-].O.[Gd+3] the “activity change” value was 19%. In the case of Cc1ccnc(NS(=O)(=O)c2ccc(N)cc2)n1, the “activity change” value is reported as 2.21%. For C#C[C@]1(O)CC[C@H]2[C@@H]3CCc4cc(OC5CCCC5)ccc4[C@H]3CC[C@@]21C, the “activity change” value was 37%. In the case of CCN(CC)CCNC(=O)COc1ccc(Cl)cc1, the “activity change” value is reported as 16.4%. With Cc1cccn2c(=O)c(-c3nnn[nH]3)cnc12 the “activity change” value was 5.26% [at 1.78 µM].
